The text below walks through data of PubChem BioAssay.

In general, inhibition refers to the change of the read-out against control, counted positive when it falls.

The nature of assay [1]: LFS_MB_P medulloblastoma growth inhibition, cell-based, chromothripsis tumors, cisplatin or BGB combos (AID 1671449).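 Further: cells exposed for 96 hours; 0% = vehicle DMSO and 100% = killing by high DMSO.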 Particulars: LFS_MB_P medulloblastoma cells.
A short description of assay [2]: HDN33 neuroblastoma growth inhibition, cell-based, chromothripsis tumors, cisplatin or BGB combos (AID 1671450).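 Further: cells exposed to compound for four days; 0% = vehicle DMSO and 100% = cell killing by high DMSO.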 Particulars: HDN33 neuroblastoma cells, stronger effect = higher value.
A short description of assay [3]: ICB984 medulloblastoma cell growth inhibition, synergistic combos for chromothripsis tumors, cisplatin or BGB combos (AID 1671451; call rule not given here;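 further: cells exposed for 96 hours before readout; 0% = vehicle DMSO and 100% = killing by high DMSO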). The settings on record: ICB984 medulloblastoma cells, drug combinations, stronger effect = higher value.
Assay [4] is described as follows: LFS_MB_1R medulloblastoma cell growth inhibition, synergistic combos for chromothripsis tumors, cisplatin or BGB combos (AID 1671452).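 Further: cells exposed for 96 hours before readout.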 The settings on record: LFS_MB_1R medulloblastoma cells, stronger effect = higher value.
The nature of assay [5]: HTB85 osteosarcoma cell growth inhibition, synergistic combos for chromothripsis tumors, BGB or cisplatin IC20 combos (AID 1671453).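 Further: cells exposed for 96 hours before readout; 0% = vehicle DMSO and 100% = high DMSO killing control.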 The settings on record: HTB85 osteosarcoma cells, drug combinations, stronger effect = higher value.
A short description of assay [6]: CRL2098 osteosarcoma cell growth inhibition, synergistic combos for chromothripsis tumors, BGB or cisplatin IC20 combos (AID 1671454).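 Further: cells exposed for 96 h before readout; 0% = vehicle DMSO and 100% = killing by high DMSO.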 Particulars: CRL2098 osteosarcoma cells, drug combinations, stronger effect = higher value.
The nature of assay [7]: HD-MB03 medulloblastoma cell growth inhibition, synergistic combos for chromothripsis tumors, BGB or cisplatin IC20 combos (AID 1671455; in the data active means inhibition above about 83%;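 further: 0% = vehicle DMSO and 100% = high DMSO as cytotoxic control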). The settings on record: HD-MB03 medulloblastoma cells, stronger effect = higher value.
A short description of assay [8]: UWB1.289 ovarian carcinoma cell growth inhibition, synergistic combos for chromothripsis tumors, BGB or cisplatin combos (AID 1671456).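 Further: cells exposed to compound for four days; 0% = vehicle DMSO and 100% = killing by high DMSO.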 Particulars: UWB1.289 ovarian carcinoma cells, stronger effect = higher value.
A short description of assay [9]: LFS_MB_2R medulloblastoma cell growth inhibition, synergistic combos for chromothripsis tumors, cisplatin combos (AID 1671457).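 Further: cells exposed to compound for four days before readout.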 Particulars: LFS_MB_2R medulloblastoma cells, stronger effect = higher value.
The nature of assay [10]: MDA-MB-436 breast carcinoma cell growth inhibition, synergistic combos for chromothripsis tumors, BGB or cisplatin combos (AID 1671458; call rule not given here;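 further: cells exposed for 96 hours; 0% = vehicle DMSO and 100% = killing by high DMSO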). The settings on record: MDA-MB-436 breast carcinoma growth inhibition, drug combinations, stronger effect = higher value.
The nature of assay [11]: UWB1.289_BRCA1 ovarian cancer growth, cell-based, BGB or cisplatin combinations (AID 1671459). Particulars: UWB1.289 BRCA1 ovarian carcinoma, drug combinations, stronger effect = higher value.
Assay [12] can be described thus: human astrocyte viability loss, single and combined drugs, cytotoxicity control for chromothriptic childhood tumor combination screen, cell-based, BGB or cisplatin IC20 combos (AID 1671460).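 Further: cells exposed to compounds for 96 hours before viability readout; 0% = vehicle and 100% = killing control.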 Particulars: Human astrocytes, drug combinations, stronger effect = higher value.
A short description of assay [13]: growth inhibition of BT084 medulloblastoma cells, cell-based, ICGC_MB145, cisplatin and BGB IC40 combos (AID 1671461).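 Further: cells exposed to drugs for 96 hours; 0% = vehicle DMSO and 100% = high DMSO full killing control.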 The settings on record: drug combinations, stronger effect = higher value.
Assay [14] is described as follows: growth inhibition of RCMB18 medulloblastoma cells, cell-based, cisplatin and BGB IC40 combos (AID 1671462).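 Further: cells exposed to compound for four days.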 Particulars: stronger effect = higher value.
The nature of assay [15]: growth inhibition of CRL1545 osteosarcoma cells, cell-based, cisplatin and BGB IC20 combos (AID 1671464).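 Further: cells exposed to compound for 96 hours before readout; 0% = vehicle DMSO and 100% = high DMSO killing control.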 Particulars: stronger effect = higher value.
For assay [16], the target named is Huntingtin (Homo sapiens) (UniProt P42858). Description: inhibitors of mutant Htt aggregation in vitro, dose response, QA1 (AID 1584). Particulars: in vitro mutant huntingtin aggregation assay; confirmation test; at 10 µM; stronger effect = lower value.
The nature of assay [17]: Cy5 fluorescence quenching or enhancement artefacts, artefact control for HCV NS3 helicase inhibitor project, biochemical, LOPAC1280 (AID 687037; call rule not given here). The settings on record: Cy5-DNA-NS3h complex fluorescence interference counterscreen. (In general: A counterscreen serves to expose hits that act by an unwanted route or on another target.)
The target in assay [18] is ATP-dependent translocase ABCB1 (Homo sapiens) (UniProt P08183). Put plainly: MDR1 (ABCB1) efflux transporter inhibition, cell-based (AID 377; in the data active means fluorescence slope change above about 50%). Particulars: MDR1-expressing cells, fluorescent substrate accumulation slope; stronger effect = higher value; concentration not given here.
Assay [19] in a line: protection against mutant huntingtin cytotoxicity, PC12 cells, LDH release (AID 1610). The settings on record: PC12 mutant huntingtin toxicity, final LDH at 4 uM, stronger effect = lower value. (Release of lactate dehydrogenase indicates damage to the cell membrane.)
Where [20] appears, read: measured here: combination with BGB IC40, at 0.05 µM.
Setting [21] is: measured here: with BGB IC20 combination, at 0.5 µM.
The mark [22] stands for this setting: measured here: with cisplatin IC20 combination, at 0.5 µM.
The mark [23] stands for this setting: measured here: combination with cisplatin, at 0.5 µM.
[24] abbreviates: measured here: combination with cisplatin, at 5 µM.

Inconclusive results are not listed. The source made the active and inactive calls. Unless noted, no stated cut-off is given here; in the data, active means inhibition above about 80%; inactive means the rest.

ATP-dependent translocase ABCB1 (Homo sapiens), sequence (P08183 whole entry, looked up): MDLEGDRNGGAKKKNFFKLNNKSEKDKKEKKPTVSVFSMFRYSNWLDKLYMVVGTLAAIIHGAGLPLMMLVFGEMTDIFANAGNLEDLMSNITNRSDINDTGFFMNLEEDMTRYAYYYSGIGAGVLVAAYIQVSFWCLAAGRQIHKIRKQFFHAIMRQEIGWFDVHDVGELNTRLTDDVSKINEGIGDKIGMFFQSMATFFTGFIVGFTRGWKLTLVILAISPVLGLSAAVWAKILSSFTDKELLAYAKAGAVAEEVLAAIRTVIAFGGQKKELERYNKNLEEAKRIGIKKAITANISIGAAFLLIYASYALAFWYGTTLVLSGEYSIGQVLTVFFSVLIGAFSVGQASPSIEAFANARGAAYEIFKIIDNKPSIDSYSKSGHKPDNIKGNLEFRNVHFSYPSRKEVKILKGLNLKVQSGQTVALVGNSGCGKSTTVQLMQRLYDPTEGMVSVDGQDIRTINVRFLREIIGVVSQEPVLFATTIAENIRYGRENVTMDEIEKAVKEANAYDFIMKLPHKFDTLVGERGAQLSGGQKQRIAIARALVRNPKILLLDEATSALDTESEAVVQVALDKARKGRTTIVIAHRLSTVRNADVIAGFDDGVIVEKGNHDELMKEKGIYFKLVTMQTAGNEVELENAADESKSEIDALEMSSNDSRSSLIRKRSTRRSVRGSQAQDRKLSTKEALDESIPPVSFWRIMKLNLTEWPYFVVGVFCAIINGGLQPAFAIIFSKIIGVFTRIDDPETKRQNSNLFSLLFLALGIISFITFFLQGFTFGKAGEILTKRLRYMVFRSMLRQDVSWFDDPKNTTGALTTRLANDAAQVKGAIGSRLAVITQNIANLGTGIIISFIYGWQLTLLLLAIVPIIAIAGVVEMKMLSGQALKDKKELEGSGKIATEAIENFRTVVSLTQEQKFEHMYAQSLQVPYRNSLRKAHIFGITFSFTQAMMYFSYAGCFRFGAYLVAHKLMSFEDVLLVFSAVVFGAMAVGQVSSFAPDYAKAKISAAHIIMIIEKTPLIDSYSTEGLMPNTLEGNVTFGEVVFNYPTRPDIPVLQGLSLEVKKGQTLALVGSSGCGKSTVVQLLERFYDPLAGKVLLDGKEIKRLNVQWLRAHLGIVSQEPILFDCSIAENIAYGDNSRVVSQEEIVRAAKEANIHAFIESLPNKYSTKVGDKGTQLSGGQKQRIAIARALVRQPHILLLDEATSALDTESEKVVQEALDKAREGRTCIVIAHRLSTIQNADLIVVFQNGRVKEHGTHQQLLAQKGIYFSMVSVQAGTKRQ
Huntingtin (Homo sapiens), sequence (P42858 whole entry, looked up): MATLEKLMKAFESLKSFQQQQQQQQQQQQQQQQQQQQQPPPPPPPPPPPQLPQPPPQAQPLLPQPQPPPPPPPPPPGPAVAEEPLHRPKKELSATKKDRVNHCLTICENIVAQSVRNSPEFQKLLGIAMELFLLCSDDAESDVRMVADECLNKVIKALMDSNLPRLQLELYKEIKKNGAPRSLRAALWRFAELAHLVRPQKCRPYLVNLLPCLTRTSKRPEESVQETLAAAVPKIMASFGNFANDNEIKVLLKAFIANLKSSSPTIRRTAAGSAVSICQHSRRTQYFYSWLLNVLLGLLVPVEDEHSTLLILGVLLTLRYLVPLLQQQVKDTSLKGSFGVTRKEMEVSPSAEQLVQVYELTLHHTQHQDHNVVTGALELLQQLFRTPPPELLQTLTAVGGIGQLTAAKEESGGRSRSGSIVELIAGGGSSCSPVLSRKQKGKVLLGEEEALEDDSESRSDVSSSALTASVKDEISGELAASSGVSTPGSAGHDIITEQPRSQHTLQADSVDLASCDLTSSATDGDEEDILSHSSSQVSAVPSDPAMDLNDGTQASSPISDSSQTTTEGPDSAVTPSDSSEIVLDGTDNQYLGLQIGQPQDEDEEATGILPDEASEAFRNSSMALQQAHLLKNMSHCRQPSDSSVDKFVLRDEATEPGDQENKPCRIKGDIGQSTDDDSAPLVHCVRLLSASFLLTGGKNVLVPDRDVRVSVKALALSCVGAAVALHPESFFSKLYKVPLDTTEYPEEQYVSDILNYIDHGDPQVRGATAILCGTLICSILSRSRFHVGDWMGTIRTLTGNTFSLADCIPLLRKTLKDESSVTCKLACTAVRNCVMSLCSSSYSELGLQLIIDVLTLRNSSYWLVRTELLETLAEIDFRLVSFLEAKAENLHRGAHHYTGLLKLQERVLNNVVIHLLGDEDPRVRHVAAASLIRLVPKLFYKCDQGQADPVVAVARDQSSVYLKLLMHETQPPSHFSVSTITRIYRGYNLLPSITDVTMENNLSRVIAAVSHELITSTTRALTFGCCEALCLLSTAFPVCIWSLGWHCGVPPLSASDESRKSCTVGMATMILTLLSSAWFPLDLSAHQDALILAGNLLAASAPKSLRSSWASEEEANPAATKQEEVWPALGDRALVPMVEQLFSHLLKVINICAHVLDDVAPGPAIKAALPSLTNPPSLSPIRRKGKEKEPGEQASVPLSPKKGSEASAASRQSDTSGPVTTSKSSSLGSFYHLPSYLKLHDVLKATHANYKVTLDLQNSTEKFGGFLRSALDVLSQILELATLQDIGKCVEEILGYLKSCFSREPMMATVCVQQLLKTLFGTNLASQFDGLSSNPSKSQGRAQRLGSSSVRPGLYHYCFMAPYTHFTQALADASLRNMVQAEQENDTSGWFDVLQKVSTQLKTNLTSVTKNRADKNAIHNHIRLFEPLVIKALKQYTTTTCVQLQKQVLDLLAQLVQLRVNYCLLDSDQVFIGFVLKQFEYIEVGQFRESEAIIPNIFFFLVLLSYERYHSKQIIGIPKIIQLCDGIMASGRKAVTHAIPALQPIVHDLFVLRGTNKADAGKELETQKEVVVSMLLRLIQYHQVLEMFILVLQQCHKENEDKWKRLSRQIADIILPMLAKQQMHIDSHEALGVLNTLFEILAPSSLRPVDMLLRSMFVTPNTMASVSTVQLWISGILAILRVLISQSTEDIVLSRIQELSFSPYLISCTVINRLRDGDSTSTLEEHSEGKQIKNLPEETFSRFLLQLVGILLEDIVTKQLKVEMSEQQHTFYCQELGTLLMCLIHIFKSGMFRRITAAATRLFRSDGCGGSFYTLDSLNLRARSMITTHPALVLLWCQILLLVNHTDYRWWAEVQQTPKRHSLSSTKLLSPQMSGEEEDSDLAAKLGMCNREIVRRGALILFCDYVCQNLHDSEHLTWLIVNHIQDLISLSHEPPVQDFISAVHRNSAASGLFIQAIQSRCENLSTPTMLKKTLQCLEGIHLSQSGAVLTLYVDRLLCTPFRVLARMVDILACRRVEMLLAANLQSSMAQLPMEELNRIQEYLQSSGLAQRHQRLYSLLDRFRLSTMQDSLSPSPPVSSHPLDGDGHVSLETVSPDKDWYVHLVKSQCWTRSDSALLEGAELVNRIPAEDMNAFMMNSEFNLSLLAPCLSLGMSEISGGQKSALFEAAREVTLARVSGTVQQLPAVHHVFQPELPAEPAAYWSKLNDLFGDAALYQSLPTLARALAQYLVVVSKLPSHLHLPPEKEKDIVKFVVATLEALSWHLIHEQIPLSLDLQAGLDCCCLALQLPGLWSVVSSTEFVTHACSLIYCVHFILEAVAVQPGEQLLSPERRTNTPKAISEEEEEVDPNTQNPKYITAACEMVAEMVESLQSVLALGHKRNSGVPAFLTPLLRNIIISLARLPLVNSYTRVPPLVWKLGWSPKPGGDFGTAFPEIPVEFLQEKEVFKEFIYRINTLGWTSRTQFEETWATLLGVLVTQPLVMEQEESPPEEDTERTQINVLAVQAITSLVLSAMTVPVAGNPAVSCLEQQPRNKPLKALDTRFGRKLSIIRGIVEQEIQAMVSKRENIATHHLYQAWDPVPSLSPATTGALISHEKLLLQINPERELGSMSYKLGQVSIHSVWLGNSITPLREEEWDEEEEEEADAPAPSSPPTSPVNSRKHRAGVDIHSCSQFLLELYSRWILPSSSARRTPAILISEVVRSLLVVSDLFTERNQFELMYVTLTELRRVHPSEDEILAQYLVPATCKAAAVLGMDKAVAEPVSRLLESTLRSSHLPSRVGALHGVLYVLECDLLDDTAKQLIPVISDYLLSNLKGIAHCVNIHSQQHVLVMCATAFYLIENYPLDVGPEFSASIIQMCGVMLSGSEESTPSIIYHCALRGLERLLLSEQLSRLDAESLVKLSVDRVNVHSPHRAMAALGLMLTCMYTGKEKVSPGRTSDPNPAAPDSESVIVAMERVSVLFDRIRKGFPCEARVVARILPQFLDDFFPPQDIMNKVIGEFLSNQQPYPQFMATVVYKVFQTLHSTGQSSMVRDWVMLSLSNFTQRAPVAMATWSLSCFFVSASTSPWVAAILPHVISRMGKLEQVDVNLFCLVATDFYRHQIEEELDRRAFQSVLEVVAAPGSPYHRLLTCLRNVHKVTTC

In the case of `COc1c2ccoc2cc2oc(=O)ccc12`, the inhibition in assay [1] (at 0.5 µM, stronger effect = higher value) is -22.9% (inactive); in assay [1] (measured here: combination with BGB IC20, at 0.005 µM), -15%; in assay [1] (measured here: combination with BGB IC40, at 0.005 µM), -30%; in [1] (setting [20]), 3.17%; in assay [1] (measured here: combination with cisplatin, at 0.5 µM, stronger effect = higher value) it was -36.3%; in [1] (measured here: combination with cisplatin, at 5 µM, stronger effect = higher value), -26.9%. Further, the inhibition in assay [2] (BGB combo, at 5 µM) is -4.43%; in assay [2] (at 0.5 µM) it was -1.51% (inactive); in [2] (cisplatin combo, at 5 µM) it was -17.2%; in assay [2] (setting [21]), 5%; in assay [2] (setting [22]), 1.07%; in [2] (single agent, at 5 µM), -13.4%. In addition, the inhibition in assay [3] (BGB IC20 combo, at 0.005 µM) was -7.99%; in assay [3] (BGB IC40 combo, at 0.005 µM), -11.7%; in assay [3] (BGB IC40 combo, at 0.05 µM) it was -24.6%; in assay [3] (at 0.5 µM), -24.1% (inactive); in assay [3] (cisplatin combo, at 0.05 µM) it was -24.6%; in [3] (cisplatin combo, at 0.5 µM), -26.9%. The inhibition in assay [3] (cisplatin combo, at 5 µM) is -4.96%; in assay [3] (measured here: 5 uM single agent, at 5 µM) it was -16.8%; in assay [4] (at 0.5 µM) it was -1.71% (inactive); in assay [4] (setting [20]), -39.8%; in assay [4] (setting [23]) it was -31.5%; in assay [4] (setting [24]), 0.408%. Also, the inhibition was -23.4% (inactive) in assay [5] (at 0.5 µM); -60.7% in [5] (measured here: with BGB IC20, at 0.5 µM); -19.3% in assay [5] (measured here: with BGB IC20, at 5 µM); -7.94% in [5] (measured here: with cisplatin IC20, at 0.5 µM); 10.7% in assay [5] (measured here: with cisplatin IC20, at 5 µM); -6.82% in [5] (single agent, at 5 µM). In addition, the inhibition in assay [6] (at 0.5 µM) was -46.9% (inactive); in [6] (measured here: combination with BGB at IC20, at 0.5 µM) it was -48%; in [6] (measured here: combination with cisplatin at IC20, at 0.5 µM) it was -47.5%; in assay [7] (at 0.5 µM) it was -4.51% (inactive); in assay [7] (measured here: combo with BGB at IC20, at 0.5 µM) it was -4.11%; in assay [7] (measured here: combo with cisplatin at IC20, at 0.5 µM) it was -2.34%. Moreover, the inhibition in assay [8] (at 0.5 µM) was -2.25% (inactive); in assay [8] (measured here: inhibition with BGB combination, at 0.05 µM), -12.4%; in assay [8] (measured here: inhibition with cisplatin combination, at 0.05 µM) it was -7.34%; in [9] (at 0.5 µM), -16.1% (inactive); in assay [9] (setting [23]), -10.7%; in assay [9] (setting [24]), 0.771%. Moreover, the inhibition in [10] (at 0.5 µM) was -22.2% (inactive); in assay [10] (measured here: BGB combination, at 0.5 µM), -22.9%; in assay [10] (measured here: BGB combination, at 5 µM) it was -18.9%; in [10] (measured here: cisplatin combination, at 0.5 µM) it was -40%; in [10] (measured here: cisplatin combination, at 5 µM), -24.1%; in assay [11] (BGB combination, concentration series, at 5 µM), 5.68%. Also, the inhibition in assay [11] (at 0.5 µM) was -4.34% (inactive); in assay [11] (cisplatin combination, concentration series, at 5 µM), 13.5%; in [12] (at 0.5 µM), 1.97% (inactive); in assay [12] (measured here: combo with BGB IC20, at 0.5 µM) it was -6.42%; in assay [12] (measured here: combo with cisplatin IC20, at 0.5 µM), 7.69%; in [13] (at 0.5 µM), -16.4% (inactive). For the same molecule, the inhibition in assay [13] (cisplatin combination, at 0.5 µM) is -9.55%; in assay [13] (cisplatin combination, at 5 µM), -48%; in assay [13] (measured here: BGB IC40 combination 0.05 uM, at 0.05 µM), -9.91%; in assay [13] (single agent, at 5 µM) it was -11.1%; in assay [14] (at 0.5 µM), -11% (inactive); in assay [14] (cisplatin combo, at 5 µM) it was 17.9%. The inhibition in [14] (measured here: BGB IC40 combination, at 0.05 µM) is -6.4%; in [14] (setting [23]), -1.6%; in [14] (single agent, at 5 µM), -15.2%; in assay [15] (at 0.5 µM), -17.9% (inactive); in [15] (setting [21]), -18.6%; in assay [15] (setting [22]), -17.5%. Further, the inhibition in assay [15] (single agent, at 0.05 µM) was -2.38%; in [15] (single agent, at 5 µM), 22.5%.
As to `Cc1cc(/C=C/c2ccc3cc(N(C)C)ccc3[n+]2C)c(C)n1-c1ccccc1`, in assay [16], the aggregation ratio was determined as 0.715.
Regarding `C=C1c2c(Cl)ccc(O)c2C(O)=C2C(=O)[C@]3(O)C(O)=C(C(N)=O)C(=O)[C@@H](N(C)C)[C@@H]3[C@@H](O)[C@H]12`, the aggregation ratio in [16] worked out at 0.703.
In the case of `NCCCS(=O)(=O)O`, the fluorescence ratio (interference) in [17] is 1 (inactive).
The same measure, in the same setting: then `NCCCCC(=O)O`, with 0.9 (inactive); and `Cn1c(=O)[nH]c2ncn(C)c2c1=O`, with 1 (inactive); and `O=C1OC(=O)C2C3CCC(O3)C12` (stereo unspecified), with 1 (inactive).
Regarding `COc1ccc([C@@H]2CC(=O)c3c(O)cc(O)cc3O2)cc1O`, the fluorescence slope change in assay [18] is 5.5% (inactive).
Still for that read-out and setting: the figure for `CCCCN1CCCCC1C(=O)Nc1c(C)cccc1C` (stereo unspecified) is -6% (inactive).
As for `CC(C(=O)O)c1cccc(Oc2ccccc2)c1` (stereo unspecified), the fluorescence slope change in [18] was 22.2% (inactive).
Consider `CN(C)CCC(c1ccc(Br)cc1)c1ccccn1` (stereo unspecified), for which the fluorescence slope change in assay [18] was 54.4% (active). Further, the fluorescence ratio (interference) in assay [17] is 0.9 (inactive).
For `COc1cc2ccc(=O)oc2cc1O`, the normalised LDH release in assay [19] came to 0.874.
On to `CC(C)Cn1c(=O)n(C)c(=O)c2[nH]cnc21`, for which, in [17], the fluorescence ratio (interference) was 0.9 (inactive).
